SARS PLpro yeast: qHTS of Yeast-based Assay for SARS-CoV PLP. S. cerevisiae expressing SARS-CoV PLpro, growth rescue. Potency, µM (top dose mostly 32.9 µM), actives largely listed as activators. actives 0.19% (n = 330,000); calls by dose curve; note: nearly all actives have a fitted effect of over 55% in size
Pf growth 48h: Primary qHTS for delayed death inhibitors of the malarial parasite plastid, 48 hour incubation; AID 504832, 2011; actives 5.9% (n = 310,000); Potency, µM (doses to about 28.7 µM), most hits filed as inhibitors; P. falciparum luciferase growth in erythrocytes, 48 h
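Here the parasites carry a stable luciferase gene and grow inside erythrocytes in Albumax-based RPMI medium with compound for one erythrocytic cycle. Activity is scored as loss of luminescent signal.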
NS1 function inh: qHTS Assay for Inhibitors of Influenza NS1 Protein Function; AID 2326, 2010; actives 0.4% (n = 270,000); Potency, µM (highest dose often 46.1 µM); calls by dose curve; note: actives are rising curves; nearly all actives have a fitted effect of over 50% in size
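OD600 was taken as the measure of yeast growth restored by compound in an NS1-expressing S. cerevisiae strain. Cells had been washed out of glucose medium and diluted 1:100 into galactose -URA medium, pH 6.0.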
Pf growth 96h: Primary qHTS for delayed death inhibitors of the malarial parasite plastid, 96 hour incubation | Potency, µM (titrated, usually from 28.7 µM), usual class: inhibitors | actives 6.9% (n = 320,000) | P. falciparum luciferase reporter growth, 96 h
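Delayed-death screen, second-generation endpoint: infected erythrocytes, 2% hematocrit, 0.05% parasitemia final; 96 hours at 37 C, 5% CO2; luciferase detection reagent; luminescence decrease equals reduced growth.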
RE007 growth inh: qHTS Assay for Inhibitors of the HIV-1 protein Vpr | S. pombe RE007 Vpr strain, BacTiter-Glo ATP luminescence, 24 h | Potency, µM (series often up to 92.2 µM), actives largely listed as inhibitors | actives 0.21% (n = 360,000) | AID 651644, 2012; active = well fitted falling curve with a large enough effect; inconclusive = small, poorly fitted or top-dose-only effect; inactive = no such curve, though single readings can be large or run the other way; note: nearly all actives have a fitted effect of over 50% in size
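Fission yeast strain RE007, carrying one chromosomally integrated HIV-1 vpr copy, was seeded at OD 0.01 in PMG+AL medium with 23 nL pinned compound. After 24 h at 30 °C and 99% humidity, viability was read by BacTiter-Glo luminescence.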
CLK4 cf ADPGlo: Confirmaiton Assay for Inhibitors of CDC-like Kinase 4 (ADP-Glo Assay); shares compounds with Pf growth 48h; recombinant Clk4, RS peptide, ADP-Glo luminescence; Potency, µM (top dose mostly 80 µM), usual class: inhibitors; actives 80% (n = 65); AID 1969, 2009
Target sequence (Q9HAZ1 whole entry, looked up): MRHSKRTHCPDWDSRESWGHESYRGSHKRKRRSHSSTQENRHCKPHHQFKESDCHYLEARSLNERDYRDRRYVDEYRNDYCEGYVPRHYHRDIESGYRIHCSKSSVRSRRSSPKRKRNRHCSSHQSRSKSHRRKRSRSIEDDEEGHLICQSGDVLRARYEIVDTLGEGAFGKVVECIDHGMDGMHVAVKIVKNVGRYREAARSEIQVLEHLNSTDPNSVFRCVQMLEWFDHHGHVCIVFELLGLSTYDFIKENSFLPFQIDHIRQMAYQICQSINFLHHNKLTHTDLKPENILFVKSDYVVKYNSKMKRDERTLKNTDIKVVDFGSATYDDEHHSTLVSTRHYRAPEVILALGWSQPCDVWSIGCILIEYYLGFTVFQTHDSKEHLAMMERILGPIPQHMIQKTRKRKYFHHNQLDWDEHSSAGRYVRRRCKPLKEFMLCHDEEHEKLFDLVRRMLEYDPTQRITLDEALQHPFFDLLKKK
CLK4 cf ADP-FP: Confirmation Assay for Inhibitors of CDC-like Kinase 4 (ADP-FP Assay); shares compounds with Pf growth 48h; recombinant Clk4, ADP Transcreener FP, RS peptide; Potency, µM (titrated, usually from 80 µM), usual class: inhibitors; actives 70% (n = 65)
Hits are given with their value; - = inactive; ? = inconclusive; . = no result given; [ ] = remark or other dose. This is a sample that favours compounds with a hit; in the whole collection about 9.5% have one here. Unless noted, calls come from the whole dose curve; as a rule, active = well fitted curve in the direction sought with a large enough effect; inconclusive = small, poorly fitted or top-dose-only effect, or another doubt; inactive = no such curve, though single readings can be large; an effect the other way counts as inactive or inconclusive.

SMILES	SARS PLpro yeast	Pf growth 48h	NS1 function inh	Pf growth 96h	RE007 growth inh	CLK4 cf ADPGlo	CLK4 cf ADP-FP
Cc1nn(CC(=O)N2CCN(C)CC2)c(=O)c2c1sc1ccccc12	-	-	-	?	-	.	.
O=C(NC1CCCCC1)C(c1ccncc1)N(Cc1ccc2c(c1)OCO2)C(=O)c1cnsn1 (stereo not drawn)	-	?	-[9.22 µM]	-	-	.	.
O=C(CSc1nnc(Cc2ccccc2)n1-c1cccc(Cl)c1)NNC(=O)Cc1ccccc1	-	-	-	?	-	.	.
Cc1csc(CNc2ncnc3ccc(-c4cccc(Cl)c4)cc23)c1	-	7.4µM	.	2.3µM	.	13µM	?
Fc1cccc(CNc2ncnc3ccc(-c4cccnc4)cc23)c1	-	?	.	15µM	.	2.8µM	6.3µM
Cc1cccc(-c2ccc3ncnc(NCc4cc(C)cs4)c3c2)c1	-	12µM	.	9.3µM	.	14µM	?
CN(Cc1ccco1)c1ncnc2ccc(-c3ccc4c(ccn4C)c3)cc12	-	10µM	.	9.3µM	.	14µM	?
Cc1sc2nc(SC3CCOC3=O)n(Cc3ccccc3)c(=O)c2c1C (stereo not drawn)	-	-	-	-	-	.	.
COCCN(C(=O)COC(=O)c1ccc(Br)o1)c1c(N)n(Cc2ccccc2)c(=O)[nH]c1=O	.	.	.	.	-	.	.
Cc1csc(CNc2ncnc3ccc(-c4ccco4)cc23)c1	-	?	.	-	.	-	-
CC(C)C(=O)N1CCN(c2ccccc2NC(=O)c2ccc(Br)o2)CC1	-	.	.	.	-	.	.

Screening data deposited in PubChem BioAssay by National Center for Advancing Translational Sciences (NCATS).
